Only some compounds are listed: those with a hit (about 2.7% of all), similar ones and a draw of the others.
MRP1 act: H69AR viability gain despite doxorubicin, primary screen, MRP-1 activator project, H69AR cells, CellTiter-Glo; viability rescue; hit rate 0.61% among 140,000; viability increase, % at 10 µM;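 active means viability gain under doxorubicin at or above a set limit, the compound median plus 3 SD, cut at about 4.7% in these data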;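 further: MRP-1 overexpressing cells given doxorubicin 25 µM after compound pretreatment; 18-22 h compound pretreatment then 72 h with doxorubicin before readout; 0% = doxorubicin-only wells and 100% = vehicle-treated cells without doxorubicin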
MRP reversal: reversal of MRP1-mediated doxorubicin resistance, primary screen, H69AR cells, doxorubicin co-treatment; hit rate 0.04% among 85,000; differential viability (reversal), % at 10 µM; AID 602, 2007; H69AR cells + 2 uM doxorubicin, CellTiter-Glo, 72 h;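 active means viability drop by adding the cancer drug above about 55%, with treated viability meeting a 40% cutoff, limit read from the data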;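 further: viability without doxorubicin minus viability with 2 µM doxorubicin for each compound; larger differential means the compound sensitizes cells more to doxorubicin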
ERa coact pot: enhancers of ERα–SRC-1 coactivator binding, primary screen, biochemical, TR-FRET, ERα LBD, low estradiol; TR-FRET ERalpha-LBD/SRC-Cy5 coactivator binding, 2 h; 100 = basal binding, no effect; coactivator binding (% of control), % at 25.6 µM; hit rate 1.3% among 86,000; in the data active means activity above about 200%;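 further: binding measured in presence of low estradiol as agonist stimulus; 0% = peptide alone without receptor and 100% = receptor with peptide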
ERa SRC1 inh: ERα–SRC-1 coactivator interaction inhibitors, primary screen, biochemical, TR-FRET, ERα LBD, estradiol-bound. hit rate 1.7% among 86,000. inhibition, % at 25.6 µM. TR-FRET ER-alpha LBD / SRC-1 peptide. Estrogen receptor (Homo sapiens), P03372. AID 629, 2007; in the data active means inhibition above about 50%;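 further: 0% = receptor plus peptide control and 100% = peptide only without receptor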
ERb SRC1 inh: inhibitors of ERβ-SRC1 coactivator interaction, primary screen, biochemical, TR-FRET, ERβ LBD, SRC-1 peptide. Estrogen receptor beta (Homo sapiens), Q92731. AID 633, 2007. hit rate 1.3% among 86,000. TR-FRET ER-beta LBD / SRC1-Cy5 peptide binding; receptor agonist-loaded with 1 µM estradiol. inhibition, % at 25.6 µM;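 active means compounds whose percent inhibition of the receptor-coactivator binding signal exceeds about 50% in the single-dose screen, limit read from the data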;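 further: 0% = receptor plus peptide wells without compound and 100% = peptide-only wells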
Target sequence (Q92731 whole entry, looked up, the tested form may be a part): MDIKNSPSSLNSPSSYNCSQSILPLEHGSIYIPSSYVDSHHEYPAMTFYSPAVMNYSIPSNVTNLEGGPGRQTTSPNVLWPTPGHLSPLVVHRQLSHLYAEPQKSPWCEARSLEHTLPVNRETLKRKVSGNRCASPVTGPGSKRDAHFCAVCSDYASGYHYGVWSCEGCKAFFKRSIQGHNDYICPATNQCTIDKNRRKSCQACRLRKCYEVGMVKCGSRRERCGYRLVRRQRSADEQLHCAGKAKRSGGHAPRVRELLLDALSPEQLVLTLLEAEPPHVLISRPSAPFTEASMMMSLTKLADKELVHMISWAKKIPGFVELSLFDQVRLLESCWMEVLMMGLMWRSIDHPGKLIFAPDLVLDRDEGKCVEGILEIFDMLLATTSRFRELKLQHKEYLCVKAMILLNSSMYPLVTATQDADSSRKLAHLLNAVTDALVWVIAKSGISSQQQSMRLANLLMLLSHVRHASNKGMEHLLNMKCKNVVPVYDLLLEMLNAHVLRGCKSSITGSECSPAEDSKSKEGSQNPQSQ
Active calls of the source: *; . = not tested or not shown; ! = not confirmed by another sample; [ ] = dose if it differs, or a comment.

SMILES	MRP1 act	MRP reversal	ERa coact pot	ERa SRC1 inh	ERb SRC1 inh
Cc1occc1C(=O)NCc1ccc2c(c1)OCO2	-2	-3	96	17	18
CCC(C)c1ccccc1NC(=O)COC(=O)c1ccc2[nH]c3c(c2c1)CCCC3 (centres undefined)	-4	.	.	.	.
Cc1ccc(-n2c(C)nc3oc4ccccc4c(=O)c3c2=O)cc1	-2	-8	36	91*[fluorescence artefact?]	94*[fluorescence artefact?]
CCOC(=O)c1[nH]c(=O)[nH]c1COC(=O)c1cc2ccccc2o1	-1	.	.	.	.
O=C(/C=C/c1cccs1)NC(=S)NNC(=O)Cc1cccs1	0	-15	85	-7	5
O=C(N/N=C/c1ccc([N+](=O)[O-])s1)c1ccncc1	-6	.	.	.	.
O=C(Cn1nnc(-c2ccccc2)n1)NCc1ccco1	-1	8	87	5	1
O=C(c1ccccc1)c1nc2ccccc2n(CCCn2c(=O)c(C(=O)c3ccccc3)nc3ccccc32)c1=O	-4	12	113	-9	-5
CC(C)c1ccc(C(=O)CSc2ncn[nH]2)cc1	6.6*	22	79	-27	-14
N#C/C(=C(/O)CSc1nnc(Cc2cccs2)n1C1CCCCC1)c1nc2ccccc2[nH]1	-2	-15	58	77*[fluorescence artefact?]	-3
O=C(Nc1cccc(-c2cn3cccnc3n2)c1)c1ccc2c(c1)OCO2	-3	-7	116	60*	10
O=C(CSc1ncn[nH]1)NCCOc1ccccc1	0	-12	126	-3	-3
Cc1cc(-c2nc3c4c5c(sc4[nH]c(=O)n3n2)CCC5)c(C)o1	-1	-24	5	97*[fluorescence artefact?]	96*[fluorescence artefact?]
CCC1=NN2C(=N)/C(=C/c3c(C)nn(-c4ccccc4)c3Cl)C(=O)N=C2S1	-3	.	.	.	.
COc1ccc(/C=N/Nc2cc(C)nc(-n3nc(C)cc3C)n2)cc1	9.1*	.	.	.	.
O=C(COc1ccc(Br)cc1)c1ccc2c(c1)CCCC2	5.1*	.	.	.	.
CCOC(=O)c1c(C)n(C)c2ccc(OC(=O)c3ccc(N4C(=O)CCC4=O)cc3)cc12	0	.	.	.	.
CC1CC2(CCCC2)N(C(=O)c2ccccc2)Cc2ccccc21 (centres undefined)	-2	.	.	.	.
Cc1ccc(NS(=O)(=O)c2ccc3c(c2)oc(=O)n3C)cc1F	2	9	221*	-8	-6
CCCCCCc1cc2cc(S(=O)(=O)c3ccc(F)c(Cl)c3)c(=O)oc2cc1O	-6	.	.	.	.
O=C(OC1CCc2ccccc2C1=O)c1ccccc1O (centres undefined)	14*	-8	104	6	6
O=C(Cn1cnc2c(cnn2-c2ccc(F)cc2)c1=O)NCC1CCCO1 (centres undefined)	0	6	200*	1	-5
CCOc1ccc2c3c(c(=O)oc2c1OCC)CCCC3	0	-3	112	84*[fluorescence artefact?]	4
COc1ccc(NC(=O)N2CCN(c3cccc(C(F)(F)F)c3)CC2)cc1	-1	4	106	14	20
Cc1csc(C(C#N)C(=O)c2cc3ccccc3o2)n1 (centres undefined)	6.1*	-15	95	-27	-14
SMILES	MRP1 act	MRP reversal	ERa coact pot	ERa SRC1 inh	ERb SRC1 inh
COc1ccc(C(=O)OCC(=O)NCc2ccco2)cc1OC	-1	0	60	68*[fluorescence artefact?]	41
COc1ccccc1NC(=O)c1ccc(Br)o1	-2	-5	111	30	41
CCCc1cc(=O)oc2cc(OCC(=O)OC)cc(OCC(=O)OC)c12	-1	11	622*[fluorescence artefact?]	-4	22
COc1ccc(OCC(=O)N2CCN(C(=O)c3ccccc3)CC2)cc1	2	6	492*[fluorescence artefact?]	0	0
Cn1c(SCC(=O)Nc2cccc(Br)c2)nnc1-c1cc2ccccc2o1	-2	5	631*[fluorescence artefact?]	5	15
N#Cc1nc(COc2ccc(F)cc2)oc1N1CCN(Cc2ccccc2)CC1	2	0	97	-11	-19
CC1(C(=O)CSc2n[nH]c(-c3ccccc3Cl)n2)CCC(=O)O1 (centres undefined)	-1	.	.	.	.
N#Cc1ccccc1Cn1c(=O)n(Cc2ccc(C(=O)NCc3ccco3)cc2)c(=O)c2ccccc21	-4	-9	173	82*[fluorescence artefact?]	48
Cn1c(SCC(=O)Nc2ccccc2)nnc1-c1ccc(NC(=O)CCc2ccccc2)cc1	-4	-4	99	-1	76*[fluorescence artefact?]
COc1ccc(C(=O)CSc2nc3ccc([N+](=O)[O-])cc3[nH]2)cc1	0	.	.	.	.
Cc1nc(Nc2nc(-c3ccccc3)cc(=O)[nH]2)nc2ccccc12	.	-17	239*	20	-2
O=S(=O)(NCCc1csc(-c2cccnc2)n1)c1cccs1	-2	.	.	.	.
COc1ccc(-c2noc(CCC(=O)N3CCN(c4cccc(C(F)(F)F)c4)CC3)n2)cc1	-5	0	99	-11	51*
CCCSc1nc(SCC(=O)NCc2ccccc2)c2c3c(sc2n1)COC(C)(CC)C3 (centres undefined)	0	0	298*[fluorescence artefact?]	-16	-2
CCOC(=O)c1c(NC(=O)CSc2nnc(-c3cccnc3)o2)sc(C(C)=O)c1C	-1	-8	204*[fluorescence artefact?]	20	16
O=C(Nc1ccc2oc(-c3ccccc3)nc2c1)c1ccccc1F	-1	-2	121	-5	2
C=CCNC(=O)C1CC(=O)N(c2ccc(Br)cc2)C1 (centres undefined)	-1	12	100	-4	95*[fluorescence artefact?]
COC(=O)CN1C(=S)N(c2ccc(Cl)cc2)C(=O)C1CC(=O)Nc1ccc(F)cc1 (centres undefined)	-2	.	.	.	.
O=C(NC(=S)Nc1ccc2oc(-c3cccnc3)nc2c1)c1cccc(Cl)c1	-2	.	.	.	.
Cn1c(SCC(=O)N2CCOCC2)nc2cccnc21	0	3	435*[fluorescence artefact?]	19	22
Cc1ccc(CNc2oc(COc3ccccc3Cl)nc2C#N)cc1	-3	-8	148	13	13
COC(=O)C1CCN(C(=O)Cc2ccc(OC)c(OC)c2)CC1	-2	16	124	-2	-4
Cc1nc2cc(-c3ccsc3-n3c(C)ccc3C)[nH]n2c(=O)c1Cl	6.0*	-10	98	59*	64*
Cc1ccc(NC2=CC(=O)CC(c3ccc(Cl)cc3)C2)cc1 (centres undefined)	4.7*	.	.	.	.
CCCCCNC(=O)c1c(N)n(/N=C/c2ccco2)c2nc3ccccc3nc12	.	-13	134	48	41
O=C1C2C3C=CC(C3)C2C(=O)N1c1cccc2cccnc12 (centres undefined)	-3	0	65	40	51*
O=C(Nc1ccccc1C(F)(F)F)N1CCC(n2c(=O)[nH]c3ccccc32)CC1	-4	.	.	.	.
CCCn1c(=O)c2ccccc2n2c(SCC(=O)c3ccc(CC)cc3)nnc12	-1	10	128	17	43
COc1cc(C(=O)OCC(=O)Nc2c(F)c(F)c(F)c(F)c2F)cc(OC)c1OC	0	-2	95	58*	37
